Assay outcomes (PubChem BioAssay)
EPAC1 ag val: Validation qHTS for agonist of cAMP-regulated guanine nucleotide exchange factor 3 (EPAC1) | EPAC1 Rap1b BODIPY-GDP exchange, fluorescence | Potency, µM, inactives show max response, positive = active, hits mostly activators | 16,000 tested, 1% active; further: nearly all actives have a fitted effect of over 70% in size
Target sequence (O95398 whole entry, looked up): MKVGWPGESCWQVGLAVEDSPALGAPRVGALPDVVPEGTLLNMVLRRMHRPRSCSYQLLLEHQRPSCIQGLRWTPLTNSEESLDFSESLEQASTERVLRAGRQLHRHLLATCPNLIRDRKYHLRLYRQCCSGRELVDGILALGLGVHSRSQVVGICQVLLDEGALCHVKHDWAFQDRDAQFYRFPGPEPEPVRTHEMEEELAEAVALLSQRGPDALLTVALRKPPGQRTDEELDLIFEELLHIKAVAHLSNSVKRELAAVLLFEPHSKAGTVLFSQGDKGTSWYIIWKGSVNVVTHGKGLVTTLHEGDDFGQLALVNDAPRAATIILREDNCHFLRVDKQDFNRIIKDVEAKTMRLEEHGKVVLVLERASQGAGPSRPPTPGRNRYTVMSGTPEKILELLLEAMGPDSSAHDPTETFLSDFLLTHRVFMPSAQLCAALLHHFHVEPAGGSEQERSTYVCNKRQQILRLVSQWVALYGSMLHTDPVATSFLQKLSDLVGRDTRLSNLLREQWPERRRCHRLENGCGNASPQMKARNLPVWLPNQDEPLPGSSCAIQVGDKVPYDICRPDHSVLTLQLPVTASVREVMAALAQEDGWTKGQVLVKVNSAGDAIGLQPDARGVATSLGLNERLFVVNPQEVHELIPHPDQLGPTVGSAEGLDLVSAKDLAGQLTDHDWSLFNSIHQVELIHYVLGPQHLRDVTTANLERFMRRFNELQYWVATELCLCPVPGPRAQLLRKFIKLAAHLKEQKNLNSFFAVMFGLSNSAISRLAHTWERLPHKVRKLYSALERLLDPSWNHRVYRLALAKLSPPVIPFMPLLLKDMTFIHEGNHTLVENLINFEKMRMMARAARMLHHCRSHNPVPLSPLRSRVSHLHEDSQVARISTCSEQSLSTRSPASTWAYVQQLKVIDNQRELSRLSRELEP
EPAC2 ant val: Validation qHTS for antagonist of cAMP-regulated guanine nucleotide exchange factor 4 (EPAC2); AID 1645886, 2021; EPAC2 Rap1B BODIPY-GDP exchange, fluorescence; 16,000 tested, 1.7% active; Potency, µM (titrated, usually from 112 µM), for the others: at the highest dose activity, negative = inhibition, actives largely listed as inhibitors;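 further: 100% = activation by cAMP agonist control; nearly all actives have a fitted effect of over 40% in size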
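Normalized against a 6.5 mM cAMP agonist control, compounds were tested on 100 nM EPAC2 exchanging Rap1B-bound BODIPY-GDP (250 nM) for 50 uM GDP. Fluorescence drop (ex 480, em 540 nm) was tracked at room temperature over 30 min at 5-min intervals.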
Starred values were filed as active, the others as inactive; i = inactive; u = inconclusive; ! = a repeat was not active; [ ] = remark or other dose. Sampled rows, rich in hits. Any-hit rate of the full collection: about 3.1%. The call rests on the fitted dose curve; in most records, active means well fitted curve in the direction sought with a large enough effect; inconclusive means small, poorly fitted or top-dose-only effect, or another doubt; inactive means no such curve, though single readings can be large; an effect the other way counts as inactive or inconclusive. Unless noted, on the % scale 0 is the no-effect control and ±100 the full control effect; potency means the concentration at half of the fitted maximal effect.

SMILES | EPAC1 ag val | EPAC2 ant val
COc1ncc2nc(CCc3ccccc3)c(=O)n(-c3ccccc3)c2n1 | u | -44%
COc1ccc(-c2nc3cc(C)ccc3cc2CN(C(=O)c2cccs2)C2CC2)cc1OC | 24% | u
O=C(NCc1nnc2n1CCN(Cc1ccc(C(F)(F)F)cc1)CC2)c1ccccn1 | 7% | 6%
CCCN=C(N)NCCC[C@H](N)C(=O)O | -2% | -23%
Cc1nc2ccccc2nc1/C=C/c1ccc(N(C)C)cc1 | -53% | u
O=C(c1cnccn1)N1CCC[C@@]2(CCN(c3ccccc3)C2)C1 | -44% | -18%
CC1(C)[C@@H](OC(=O)CCC(=O)O)CC[C@]2(C)[C@H]3C(=O)C=C4[C@@H]5C[C@@](C)(C(=O)O)CC[C@]5(C)CC[C@@]4(C)[C@]3(C)CC[C@@H]12 | -7% | 4µM*
COc1cccc(Cn2c(=O)c(-c3ccc(Cl)cc3)nc3cnc(N4CCNCC4)nc32)c1 | u | 50µM*
CC(/C=C/c1cccc(Oc2ccc(F)cc2)c1)N(O)C(N)=O (stereo unspecified) | 4% | 79µM*
COc1ccc(-c2oc3ccccc3c(=O)c2O)cc1OC | 6% | -10%
COc1ccc(C(=O)NCc2nc(-c3ccccc3NC(=O)c3cc(C)oc3C)oc2C)cc1F | -10% | -1%
CCCOC(=O)c1cc(O)c(O)c(O)c1 | 9% | 21%
CN1CCN(c2nc(-c3ccc(N(C)C)cc3)nc3ccccc23)CC1 | -8% | -4%
O=C1OC2(c3ccc(O)cc3Oc3cc(O)ccc32)c2ccccc21 | u | 41%
COc1cccc(Cn2c(=O)c(-c3cccs3)nc3cnc(Nc4cccc(OC)c4)nc32)c1 | 112µM* | -3%
COc1cc2nc(CN(CCO)C3CS(=O)(=O)CC3O)nc(N3CCCCC3)c2cc1OC (stereo unspecified) | 3% | -23%
Nc1cc(-c2ccncc2)c[nH]c1=O | u | 35µM*!
NCCCC[C@H](N)C(=O)O | -3% | -12%
Cc1nc2ccccn2c(=O)c1CCN1CCC(C(=O)c2ccc(F)cc2)CC1 | 1% | -9%
CCC(C)(C)C(=O)OC1CC(C)C=C2C=CC(C)C(CCC3CC(O)CC(=O)O3)C21 (stereo unspecified) | 6% | i
CC(C)C(=O)OCC(=O)[C@@]12O[C@H](C3CCCCC3)O[C@@H]1C[C@H]1[C@@H]3CCC4=CC(=O)C=C[C@]4(C)[C@H]3[C@@H](O)C[C@@]12C | -16% | 4%
Cc1ccc2ncc(C)c(/C=C/c3ccc(N(C)C)cc3)c2c1 | -25% | -23%
COc1ccc(SC[C@H](C)CN2CC[C@H](O)CCC2=O)cc1 | 20% | -5%
COc1cc(-c2c(OC)cccc2OC)cc2c1OCCN(Cc1cn[nH]c1-c1ccc(Cl)cc1)C2 | 17% | -16%
CC(C)C(NC(=O)c1ccccn1)c1nnc2n1CCN(Cc1ccc3ccccc3c1)CC2 (stereo unspecified) | -9% | -23%
SMILES | EPAC1 ag val | EPAC2 ant val
CCCCN(CCC#N)c1ccc(/C=C/c2ccnc3ccccc23)cc1 | 100µM* | 18%
OCCN1CCN(CCCN2c3ccccc3Sc3ccc(C(F)(F)F)cc32)CC1 | 17% | 50µM*!
CCN(CC)c1ccc(/C=C/c2ccncc2)cc1 | -39% | u
Cc1cccc(CNc2nc(-c3ccc4c(c3)OCO4)nc3ccccc23)c1 | 112µM* | u
COc1ccc2c(c1)-c1nc(-n3ncc(C(=O)NCc4cccc(C)n4)c3C3CC3)ncc1CC2 | -8% | -3%
COc1ccccc1CN1CCOc2ccc(CN3CCC(Oc4cccnc4)CC3)cc2C1 | -4% | u
C/C1=C2N=C(/C=C3N=C(/C(C)=C4\[N-][C@@](C)([C@@H]5N=C1[C@](C)(CCC(=O)NCC(C)OP(=O)(O)O[C@H]1[C@@H](O)[C@@H](n6cnc7cc(C)c(C)cc76)O[C@@H]1CO)[C@H]5CC(N)=O)[C@@](C)(CC(N)=O)[C@@H]4CCC(N)=O)[C@@](C)(CC(N)=O)[C@@H]\3CCC(N)=O)C(C)(C)[C@@H]/2CCC(N)=O.CC(=O)O.[Co] (stereo partly specified) | -44% | 79µM*
COCCn1c(=O)c(CCc2ccccc2)nc2cnc(Nc3ccccc3)nc21 | -21% | -12%
CCN(CC)CCCC(C)Nc1cc(/C=C/c2ccccc2Cl)nc2cc(Cl)ccc12 (stereo unspecified) | 19% | -4%
COc1cccc(Nc2ncc3nc(-c4cccs4)c(=O)n(Cc4cccs4)c3n2)c1 | u | 4%
Cc1cccc2cc(CNCCCN3CCCC3=O)c(N3CCN4CCCC4C3)nc12 (stereo unspecified) | 13% | -27%
O=C(c1ccco1)N1CCC2(CCCN(c3cccc(-c4ccccc4)c3)C2)CC1 | u | -15%
Cc1ccc2nccc(/C=C/c3ccc(N(C)C)cc3)c2c1 | 112µM* | 66%
COCCOC(=O)C1=C(C)NC(C)=C(C(=O)OC(C)C)C1c1cccc([N+](=O)[O-])c1 (stereo unspecified) | 4% | u
Clc1ccccc1-c1nccc(-n2ccnc2)n1 | 18% | -21%
CCCCC/C=C\C/C=C\C/C=C\C/C=C\CCCC(=O)O | -17% | u
COc1cc(=O)n2c(c1C(=O)NCc1ccc3c(c1)OCO3)CCN(C(=O)c1ccc(C)cc1)CC2 | -19% | -12%
COc1ccc(/C=C/C(=O)c2cc(O)ccc2O)cc1 | 9% | u
C[C@H]1C=C2C=C[C@H](C)[C@H](CC[C@@H]3C[C@@H](O)CC(=O)O3)[C@H]2[C@@H](OC(=O)[C@@H](C)CCO)C1 | -24% | 56µM*
CN(C)c1ncc2nc(-c3cccs3)c(=O)n(C3CC3)c2n1 | 100µM* | 63%
CCOC(=O)C[n+]1cccc(Br)c1 | -24% | 5%
CN(C)c1ccc(/C=C/c2c(Cl)cnc3ccccc23)cc1 | 100µM* | -27%
CC(=O)Oc1ccc(C(c2ccc(OC(C)=O)cc2)c2ccccn2)cc1 | -44% | 18µM*
CC1(COc2ccc(CC3SC(=O)NC3=O)cc2)CCCCC1 (stereo unspecified) | -13% | 50µM*!
Nc1c(S(=O)(=O)O)cc(Nc2ccc(Nc3nc(Cl)nc(Nc4ccc(S(=O)(=O)O)cc4)n3)c(S(=O)(=O)O)c2)c2c1C(=O)c1ccccc1C2=O | u | 79µM*
SMILES | EPAC1 ag val | EPAC2 ant val
Cc1sc2ccccc2[n+]1CCC[n+]1c(C)sc2ccccc21 | u | 17%
C=CC(C1=CC(=O)C(OC)=CC1=O)c1ccccc1 (stereo unspecified) | 18% | 35µM*
CCOc1ccc2nc3cc(N)ccc3c(N)c2c1 | 28% | u
COc1cccc(Nc2ncc3ncc(=O)n(Cc4cccs4)c3n2)c1 | 112µM* | -14%
COc1ccccc1-c1oc2ccccc2c(=O)c1OC | 5% | u
CC(C)[C@H]1COCCS(=O)(=O)N1Cc1ccc(Cl)cc1 | -49% | u
COc1ccccc1CCNc1ncnc2sc(C(=O)N3CCCN(C=O)CC3)c(C)c12 | -17% | -18%
COCCn1c(=O)c(-c2cccc(C#N)c2)nc2cnc(Nc3ccccc3)nc21 | 112µM* | 10%
CCc1nc(CN2CCOc3ccc(C(O)C4CCCCC4)cc3C2)c(C)[nH]1 (stereo unspecified) | -4% | -15%
COc1ccc2c(c1)c(CC(=O)O)c(C)n2Cc1ccc(Cl)cc1 | 1% | -25%
CC(C(=O)O)c1cccc(Oc2ccccc2)c1 (stereo unspecified) | 5% | -19%
